Assay outcomes deposited in PubChem BioAssay by National Center for Advancing Translational Sciences (NCATS).
Only some compounds are listed: those with a hit (about 3% of all), similar ones and a draw of the others.
USP1-UAF1 inh = Inhibitors of USP1/UAF1: Primary Screen | recombinant USP1/UAF1, Ub-Rhodamine cleavage fluorescence | 0.23% of 390,000 active | Ubiquitin carboxyl-terminal hydrolase 1 (Homo sapiens), O94782 | Potency, µM (series often up to 57.1 µM), without a hit: at the highest dose activity change, negative = inhibition, usual class: inhibitors | AID 743255, 2014; note: % is set by controls: 0 for no effect and ±100 for the full control effect; nearly all actives have a fitted effect of over 60% in size
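USP1/UAF1 complex (1 nM) preincubated 15 min at room temperature with compound, then Ub-Rho substrate (150 nM final) added. Kinetic fluorescence at 480/540 nm over 6 reads at 60 s intervals; 50 mM HEPES pH 7.8, 0.5 mM EDTA, 0.1 mg/ml BSA, 1 mM TCEP, 0.01% Tween-20.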
VDR inhibitor = Inhibitors of the vitamin D receptor (VDR): qHTS. Vitamin D3 receptor (Homo sapiens), P11473. VDR-SRC2-3 peptide fluorescence polarization, 2 h. Potency, µM, for the others: max response, negative = inhibition, hits mostly inhibitors. 0.93% of 400,000 active; note: % is set by controls: 0 for no effect and ±100 for the full control effect
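Reagent solutions, kept cold and dark, are dispensed first; compounds are then pinned in at 23 nl, plates briefly spun, and incubated 2 h at ambient temperature. Inhibition of VDR–SRC2-3 peptide binding is read by fluorescence polarization.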
PLK1 PBD block = qHTS for Inhibitors of PLK1-PDB (polo-like kinase 1 - polo-box domain): Primary Screen | Serine/threonine-protein kinase PLK1 (Homo sapiens), P53350 | Plk1 PBD binding of FITC phosphopeptide, fluorescence polarization | Potency, µM, inactives show max response, negative = inhibition, usual class: inhibitors | 2.8% of 360,000 active; note: series mostly up to about 57 µM; % is set by controls: 0 for no effect and ±100 for the full control effect; nearly all actives have a fitted effect of over 65% in size
Target sequence (P53350 whole entry, looked up, the tested form may be a part): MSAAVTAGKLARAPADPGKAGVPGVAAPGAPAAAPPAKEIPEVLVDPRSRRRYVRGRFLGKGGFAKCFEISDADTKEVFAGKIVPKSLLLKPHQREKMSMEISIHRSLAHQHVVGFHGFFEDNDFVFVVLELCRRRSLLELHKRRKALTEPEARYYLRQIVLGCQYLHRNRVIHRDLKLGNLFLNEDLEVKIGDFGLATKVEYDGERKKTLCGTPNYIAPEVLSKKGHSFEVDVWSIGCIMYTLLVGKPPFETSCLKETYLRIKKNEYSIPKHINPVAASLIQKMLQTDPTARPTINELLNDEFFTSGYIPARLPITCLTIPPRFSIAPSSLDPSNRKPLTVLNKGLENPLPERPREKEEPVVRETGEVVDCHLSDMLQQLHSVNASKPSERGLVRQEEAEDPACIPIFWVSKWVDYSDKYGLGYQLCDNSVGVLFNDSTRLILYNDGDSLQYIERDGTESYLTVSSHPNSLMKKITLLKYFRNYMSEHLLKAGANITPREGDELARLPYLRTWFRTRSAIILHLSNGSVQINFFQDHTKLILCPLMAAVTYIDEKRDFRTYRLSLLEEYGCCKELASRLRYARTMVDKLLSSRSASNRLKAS
TSG101-PTAP inh = qHTS Assay for Iinhibitors of HIV-1 Budding by Blocking the Interaction of PTAP/TSG101 | Tumor susceptibility gene 101 protein (Homo sapiens), Q99816 | Fluorescence polarization, FITC-PTAP peptide / Tsg101 binding | Potency, µM (top dose mostly 115 µM), without a hit: at the highest dose activity change, negative = inhibition, most hits filed as inhibitors | 340,000 tested, under 10 active; active = well fitted inhibition curve with a large enough effect in the main read-out, with a control signal flat, not every such curve was filed as active; inconclusive = small, poorly fitted or top-dose-only effect, or effect the other way, or a change in a side signal; inactive = no such curve, though single readings can be large or run the other way; note: % of control where 0% means no effect
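Compounds were pin-transferred onto Tsg101 binding domain (10 uM final) in HEPES pH 7.5 buffer, then FITC-PTAP peptide was added at 50 nM final. After 20 min at RT, polarization reported peptide displacement across a qHTS concentration series.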
GCN5L2 inh = qHTS Assay for Inhibitors of GCN5L2; GCN5L2 HAT assay, ThioGlo1 CoA-SH fluorescence; Potency, µM (highest dose often 58.9 µM), without a hit: at the top dose activity change, negative = inhibition, hits mostly inhibitors; Histone acetyltransferase KAT2A (Homo sapiens), Q92830; 0.21% of 390,000 active; note: % is set by controls: 0 for no effect and ±100 for the full control effect
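Free CoA generated was detected with ThioGlo1 (50uM) fluorescence at Ex340nm/Em540nm, read immediately and after 20 min at room temperature. Enzyme, 20 nM in HEPES pH 7.5 buffer, saw compounds 15 min before adding 75uM H3(1-25) peptide and 70uM acetyl-CoA.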
Numbers without * were called inactive; ? = inconclusive; nt = not tested or not shown. Unless noted, calls come from the whole dose curve; as a rule, active = well fitted curve in the direction sought with a large enough effect; inconclusive = small, poorly fitted or top-dose-only effect, or another doubt; inactive = no such curve, though single readings can be large; an effect the other way counts as inactive or inconclusive. Potency is the fitted concentration of half-maximal effect.

SMILES	USP1-UAF1 inh	VDR inhibitor	PLK1 PBD block	TSG101-PTAP inh	GCN5L2 inh
CCOCCOC(=O)c1[nH]c2c(c1C)C(=O)CC(c1ccccc1)C2 (stereo unspecified)	-15%	-7%	0%	-2%	-9%
CCCCN=Cc1sc2ccc(OCC)cc2c1O	-20%	?	27µM*	-9%	-2%
O=C(CSCc1nc2cccnc2n1C1CCCCC1)NCc1cccc(Br)c1	-13%	11%	nt	nt	-1%
CCOC(=O)N(C)OC(=O)Nc1ccc(Cl)c(Cl)c1	?	-90%	2.1µM*	-8%	-7%
COC(=O)C1C(=O)C(C(=O)/C=C/c2ccco2)C(=O)CC1(C)C (stereo unspecified)	nt	45µM*	nt	nt	nt
C/C(=N/Nc1ccc(C(=O)O)cc1)c1ccc2c(c1)Nc1ccccc1S2	-5%	-9%	30µM*	-1%	nt
c1ccc(SCc2nc3ccccc3s2)nc1	-21%	-24%	19µM*	-3%	3%
O=C1OCCN1C(=O)[C@H]1[C@H](c2ccccc2)C(c2cccc(Cl)c2)=NN1c1ccc(Br)cc1	-12%	-15%	-5%	1%	22µM*
COC/C=C/C1=CC2=CC(=O)C(C)(OC(=O)C3CCCC3)C(=O)C2=CO1 (stereo unspecified)	?	?	24µM*	-2%	14%
COc1ccc(NC(=O)c2sc(=S)[nH]c2N)cc1	-6%	50µM*	?	0%	?
S=c1[nH]nc(-c2ccncc2)n1/N=C/C=C/c1ccccc1	-2%	-7%	-26%	-1%	-23%
CCc1ccccc1NC(=O)Cc1ccc(-n2c(C)nc3cccnc32)cc1	-4%	1%	nt	nt	0%
O=C(O)C(Cc1ccccc1)N1C(=O)CCC1=O (stereo unspecified)	-22%	-9%	-13%	0%	-2%
O=C(Nc1ccc(S(=O)(=O)N2CCOCC2)cc1)c1ccco1	-23%	3%	-6%	1%	3%
CCC/C=C1/CCCOC(C(=O)NCc2ccc(C)o2)(C(F)(F)F)C1 (stereo unspecified)	-5%	50µM*	?	-6%	-19%
O=S(=O)(c1cccc2nsnc12)N1CCN(c2ccccc2F)CC1	-8%	1%	24µM*	0%	-11%
O=C(Nc1cc(S(=O)(=O)N2CCOCC2)ccc1O)c1ccco1	6%	0%	30µM*	-2%	-20%
CCCCn1c(NCc2ccccc2NS(=O)(=O)c2ccc(C)cc2)nc2ccccc21	2%	8%	2%	-11%	-6%
O=C(/C=C/c1ccccc1)c1cccs1	nt	11µM*	nt	nt	-19%
CCn1nnnc1SCC(=O)Nc1cc(OC)cc(OC)c1	10%	-21%	3.4µM*	-2%	0%
CCC(C)(C)C1CCc2c(sc(N)c2C(N)=O)C1 (stereo unspecified)	-9%	?	0%	-2%	-9%
CCOCCCNCc1ccc(OC)c(OC)c1	0%	0%	-3%	-1%	-5%
CCN(CC)c1ccc(N=Cc2ccc(N(CC)CC)cc2O)cc1	?	50µM*	71%	?	-23%
Cc1nc(NS(=O)(=O)c2ccccc2)sc1NC(=O)OCCN(C)C	-13%	16%	21µM*	-3%	-9%
COc1ccc(-c2cc(-c3cccs3)c(C#N)c(SCC(=O)NCc3ccccc3)n2)cc1	-4%	0%	1%	-2%	-3%
SMILES	USP1-UAF1 inh	VDR inhibitor	PLK1 PBD block	TSG101-PTAP inh	GCN5L2 inh
O=C1CCc2cc(S(=O)(=O)N3CCC(C(=O)NCCC4=CCCCC4)CC3)ccc2N1	-5%	-38%	21µM*	-7%	-2%
COc1ccc(-c2nc(CSCC(=O)NCCCN3CCCC3=O)c(C)o2)cc1OC	-12%	-26%	21µM*	-5%	-3%
CC(Cl)C(=O)c1ccc2c(c1)CCN2C(=O)C1CC1 (stereo unspecified)	5%	29%	19µM*	-6%	-6%
COC(=O)c1cc(OC)c(OC)cc1NC(=O)c1ccc2c(c1)CCN2S(=O)(=O)c1ccccc1	-31%	4%	nt	nt	-3%
Nc1nnc(CSCc2ccc(Cl)cc2Cl)s1	-8%	-27%	19µM*	-10%	-19%
COc1cccc(/C=N/n2c(COc3ccccc3)n[nH]c2=S)c1	0%	-15%	24µM*	1%	0%
O=C(NC1CCCC1)c1ccc2c(=O)n(Cc3ccccc3)c(SCc3cccc([N+](=O)[O-])c3)nc2c1	-6%	14%	nt	nt	-1%
Cc1ccc(NC2=C/C(=N/S(=O)(=O)c3cccs3)c3ccccc3C2=O)cc1	?	-2%	-6%	-3%	-4%
COc1ccc2c(c1)CC/C(=C/c1ccncc1)C2=O	-8%	?	-14%	-7%	-2%
COc1cc(/C=C/C(=O)NCCN2CCOCC2)cc(OC)c1OC	0%	-8%	0%	-2%	1%
COc1cc(/C=C/C(=O)O)cc(S(=O)(=O)N2CCCc3ccccc32)c1OC	-13%	?	27µM*	0%	-3%
COc1cc(/C=C2\C(C)=C(C#N)c3nc(N)c(C#N)c(C)c32)ccc1OCC(=O)O	-19%	-19%	27µM*	-4%	1%
Nc1c(S(=O)(=O)O)cc(Nc2ccc(Nc3nc(Cl)nc(Nc4ccc(S(=O)(=O)O)cc4)n3)c(S(=O)(=O)O)c2)c2c1C(=O)c1ccccc1C2=O	nt	?	nt	nt	20µM*
Cc1nn(CC(=O)NCc2ccccc2Br)c(=O)c2cc3occc3n12	-22%	-14%	nt	nt	0%
COc1cccc(NC(=O)Nc2ccccc2SC)c1	-25%	-8%	19µM*	-12%	-4%
O=C(c1cc(Br)ccc1Cl)N1CCN(c2ncccn2)CC1	-14%	?	30µM*	-2%	-6%
CC1=C(C(=O)Nc2cccc(C(F)(F)F)c2)C2(CCCCCC2)OC1=O	-5%	19%	nt	nt	-20%
CCOc1ccc(C(=O)N2CCC3(CC2)NCCc2[nH]cnc23)cc1	2%	-18%	-28%	-3%	-3%
C=CCN(C)CCCCCCOc1ccc(C(=O)c2ccc(Br)cc2)c(F)c1	nt	-2%	nt	nt	-22%
O=C(N/N=C/c1ccc(OC2CSC2)cc1)c1ccccc1	-7%	4%	1%	-2%	6%
COc1ccc(/C=C/C(=O)c2cc(F)ccc2OC(=O)c2ccccc2)cc1OC	-19%	40µM*	1%	-3%	nt
Fc1cccc(CNc2ncnc3ccc(-c4ccoc4)cc23)c1	nt	nt	nt	nt	-14%
COc1ccc(C(=O)/C=C2/C(=O)Nc3ccccc32)cc1OC	2%	-15%	-23%	-3%	-5%
